Measured values reported in PubChem BioAssay (NCATS).
Inconclusive results are not listed. Where a call stands in place of a potency, no number is given. Calls of active or inactive are those of the source. Calls come from the whole dose curve; as a rule, active = well fitted inhibition curve with a large enough effect; inconclusive = small, poorly fitted or top-dose-only effect; inactive = flat fitted curve, though single readings scatter.

How the values were obtained:
[1] = biological target: Glutathione peroxidase 1 (Homo sapiens) (UniProt P07203); assay: Primary qHTS Assay for Inhibitors of Recombinant Selenoprotein Glutathione Peroxidase 1 (GPX1) (AID 1845191)
Chain of Glutathione peroxidase 1 (Homo sapiens) (P07203 whole entry, looked up): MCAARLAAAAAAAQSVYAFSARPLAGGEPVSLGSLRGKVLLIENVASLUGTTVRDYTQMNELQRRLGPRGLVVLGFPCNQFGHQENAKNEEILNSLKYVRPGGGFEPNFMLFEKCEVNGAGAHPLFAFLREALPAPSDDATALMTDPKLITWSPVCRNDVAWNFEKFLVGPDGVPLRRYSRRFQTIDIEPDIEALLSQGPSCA
Summary of the method: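 GR-coupled readout: NADPH consumption tracked by fluorescence, ex 340/em 450 nm, at t=0 and after 15 min at RT. Final mix 10 nM GPX1, 1 mM GSH, 0.5 mM CHP, 0.5 mM NADPH, 100 nM GR, 0.01% BSA, following 30 min enzyme–compound preincubation.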

[2] = biological target: Phospholipid hydroperoxide glutathione peroxidase GPX4 (Homo sapiens) (UniProt P36969); assay: Primary qHTS Assay for Inhibitors of Recombinant Selenoprotein Glutathione Peroxidase 4 (GPX4) (AID 1845192); note: potency is the fitted concentration of half-maximal effect
Chain of Phospholipid hydroperoxide glutathione peroxidase GPX4 (Homo sapiens) (P36969 whole entry, looked up): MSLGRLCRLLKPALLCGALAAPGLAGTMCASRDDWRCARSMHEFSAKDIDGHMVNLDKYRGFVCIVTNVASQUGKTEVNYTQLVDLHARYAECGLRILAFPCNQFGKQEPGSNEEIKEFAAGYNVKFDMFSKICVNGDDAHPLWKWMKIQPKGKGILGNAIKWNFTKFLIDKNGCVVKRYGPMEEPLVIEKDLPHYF
Summary of the method: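 Steps: GPX4 plus compound, 30 min RT; add GR/GSH/NADPH master mix; start with cumene hydroperoxide; read 340/450 nm fluorescence at 0 and 15 min. Finals were 200 nM GPX4, 1 mM GSH, 0.5 mM CHP, 0.5 mM NADPH, 100 nM GR.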
Note: nearly all actives have a fitted effect of over 65% in size.

Row | Compound | Potency [1] | Potency [2]
1 | CC[C@@H]1Cc2cc(O)ccc2C2=C1c1ccc(O)cc1C[C@H]2CC | inactive | inactive
2 | O=C1C2C=CC=CC2=NC(=S)N1CCN1CCC(=C(c2ccc(F)cc2)c2ccc(F)cc2)CC1 (stereo unspecified) | inactive | inactive
3 | NCC(O)c1ccc(O)c(O)c1 (stereo unspecified) | inactive | inactive
4 | Nc1ncnc2c1ncn2C1CCCC1 | inactive | inactive
5 | CCCn1c(=O)c2[nH]c(-c3ccc(S(=O)(=O)O)cc3)nc2n(CCC)c1=O | – | 11.2 µM (active)
6 | CCC1(O)CC2CN(CCc3c([nH]c4ccccc34)[C@@](C(=O)OC)(c3cc4c(cc3OC)N(C=O)C3[C@]45CCN4CC=C[C@@](CC)([C@@H](OC(C)=O)[C@]3(O)C(=O)OC)[C@H]45)C2)C1 (stereo partly specified) | inactive | inactive
